Data from PubChem BioAssay AID1159580 (chemical genetic matrix, 2015).
Values joined by “and” are separate entries in the source; they are usually repeats but may differ in a detail not shown here. Equal values may be shown once. Out of some 5,500 compounds screened, about 2,000 (36%) were called active. Inconclusive results (about 18%) are left out. Rule as the data show it: active = normalized growth mostly below about 0.91 (no sharp cut-off); inconclusive = no clear call, values can overlap the other calls; inactive = mostly above about 0.92. The list shows a part of the results.

Test: chemical genetic growth profiling, strain panel (AID 1159580);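 also: tested at 20 µM; growth read once vehicle control cultures reached saturation at 30 °C; 1 = growth at the plate median or of vehicle wells; lower values mean less growth of the strain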
Details: growth OD

Measured: normalized growth

CN1C2CCC1CC(OC(c1ccccc1)c1ccccc1N)C2 (stereo unspecified)
inactive: S. cerevisiae deletion strains, locus YJR075W, strain HOC1, hits give low values 0.997 and 1.08 | S. cerevisiae deletion strains, locus YKL009W, strain mrt4, hits give low values 1.03 | S. cerevisiae deletion strains, locus YKL068W, hits give low values 1.01 | S. cerevisiae deletion strains, locus YKL085W, strain MDH1 (second series), hits give low values 1 | S. cerevisiae deletion strains, locus YKL085W, strain MDH1, hits give low values 1 | S. cerevisiae deletion strains, locus YKL160W, strain elf1, hits give low values 1 | S. cerevisiae deletion strains, locus YKL190W, strain CNB1, hits give low values 1 | S. cerevisiae deletion strains, locus YKR001C, strain vps1, hits give low values 1.02 | S. cerevisiae deletion strains, locus YKR026C, strain gcn3, hits give low values 0.99 | S. cerevisiae deletion strains, locus YKR091W, strain srl3, hits give low values 0.996 | S. cerevisiae deletion strains, locus YLL001W, strain dnm1, hits give low values 1.01 | S. cerevisiae deletion strains, locus YLL026W, hits give low values 0.982 | S. cerevisiae deletion strains, locus YLL041C, strain sdh2, hits give low values 1 | S. cerevisiae deletion strains, locus YLR027C, strain aat2, hits give low values 0.986 | S. cerevisiae deletion strains, locus YLR039C, strain RIC1, hits give low values 1.02 | S. cerevisiae deletion strains, locus YLR058C, strain SHM2, hits give low values 1 | S. cerevisiae deletion strains, locus YLR102C, strain apc9, hits give low values 1.01 | S. cerevisiae deletion strains, locus YLR113W, strain HOG1, hits give low values 1.05 | S. cerevisiae deletion strains, locus YLR221C, strain rsa3, hits give low values 0.998 | S. cerevisiae deletion strains, locus YLR258W, strain gsy2, hits give low values 1 | S. cerevisiae deletion strains, locus YLR262C, strain YPT6 (second series), hits give low values 1.03 | S. cerevisiae deletion strains, locus YLR262C, strain YPT6, hits give low values 1.02 | S. cerevisiae deletion strains, locus YLR268W, strain sec22, hits give low values 1.01 | S. cerevisiae deletion strains, locus YLR320W, strain mms22, hits give low values 0.994 | S. cerevisiae deletion strains, locus YLR330W, strain CHS5, hits give low values 1.01 | S. cerevisiae deletion strains, locus YLR342W, strain FKS1 (second series), hits give low values 1.02 | S. cerevisiae deletion strains, locus YLR342W, strain FKS1, hits give low values 0.994 | S. cerevisiae deletion strains, locus YLR357W, strain rsc2, hits give low values 0.979 | S. cerevisiae deletion strains, locus YLR370C, strain arc18, hits give low values 0.978 | S. cerevisiae deletion strains, locus YLR371W, strain rom2, hits give low values 1.01 | S. cerevisiae deletion strains, locus YLR384C, strain iki3, hits give low values 1 | S. cerevisiae deletion strains, locus YLR418C, strain cdc73, hits give low values 0.994 | S. cerevisiae deletion strains, locus YML016C, strain PPZ1, hits give low values 1 | S. cerevisiae deletion strains, locus YML032C, strain rad52, hits give low values 1.03 | S. cerevisiae deletion strains, locus YML120C, strain ndi1, hits give low values 0.988 | S. cerevisiae deletion strains, locus YML124C, strain tub3, hits give low values 1.02 | S. cerevisiae deletion strains, locus YMR058W, strain fet3, hits give low values 1 | S. cerevisiae deletion strains, locus YMR078C, strain ctf18, hits give low values 1.02 | S. cerevisiae deletion strains, locus YMR125W, strain sto1, hits give low values 0.992 | S. cerevisiae deletion strains, locus YMR129W, hits give low values 0.997 | S. cerevisiae deletion strains, locus YMR205C, strain PFK2, hits give low values 0.981 | S. cerevisiae deletion strains, locus YMR223W, strain ubp8, hits give low values 1.01 | S. cerevisiae deletion strains, locus YMR231W, strain pep5, hits give low values 0.999 | S. cerevisiae deletion strains, locus YMR263W, strain SAP30, hits give low values 0.999 and 1 | S. cerevisiae deletion strains, locus YMR307W, strain GAS1, hits give low values 1 | S. cerevisiae deletion strains, locus YNL067W, strain RPL9B, hits give low values 1.01 | S. cerevisiae deletion strains, locus YNL071W, strain lat1, hits give low values 1 | S. cerevisiae deletion strains, locus YNL128W, strain TEP1, hits give low values 0.993 | S. cerevisiae deletion strains, locus YNL153C, strain GIM3, hits give low values 1 | S. cerevisiae deletion strains, locus YNL175C, strain NOP13, hits give low values 1.01 | S. cerevisiae deletion strains, locus YNL183C, strain NPR1, hits give low values 0.92 | S. cerevisiae deletion strains, locus YNL197C, strain WHI3, hits give low values 1.02 | S. cerevisiae deletion strains, locus YNL209W, strain ssb2, hits give low values 1.01 | S. cerevisiae deletion strains, locus YNL224C, strain SQS1, hits give low values 1.03 | S. cerevisiae deletion strains, locus YNL233W, strain BNI4, hits give low values 1.01 | S. cerevisiae deletion strains, locus YNL248C, strain rpa49, hits give low values 0.995 | S. cerevisiae deletion strains, locus YNL250W, strain rad50, hits give low values 1.02 | S. cerevisiae deletion strains, locus YNL271C, strain bni1, hits give low values 1 | S. cerevisiae deletion strains, locus YNL298W, strain CLA4, hits give low values 1.01 | S. cerevisiae deletion strains, locus YNL307C, strain MCK1, hits give low values 1 | S. cerevisiae deletion strains, locus YNL322C, strain KRE1 (second series), hits give low values 1 | S. cerevisiae deletion strains, locus YNL322C, strain KRE1, hits give low values 0.996 | S. cerevisiae deletion strains, locus YNR049C, strain mso1, hits give low values 0.996 | S. cerevisiae deletion strains, locus YNR052C, strain pop2, hits give low values 1.01 | S. cerevisiae deletion strains, locus YOL006C, strain TOP1, hits give low values 0.986 | S. cerevisiae deletion strains, locus YOL012C, strain htz1 1.61 | S. cerevisiae deletion strains, locus YOL147C, strain pex11, hits give low values 1.02 | S. cerevisiae deletion strains, locus YOR001W, strain rrp6, hits give low values 1.01 | S. cerevisiae deletion strains, locus YOR061W, strain CKA2, hits give low values 1.01 | S. cerevisiae deletion strains, locus YOR069W, strain VPS5, hits give low values 1 | S. cerevisiae deletion strains, locus YOR070C, strain gyp1, hits give low values 1.01 | S. cerevisiae deletion strains, locus YOR080W, strain dia2, hits give low values 0.985 | S. cerevisiae deletion strains, locus YOR083W, strain WHI5 (second series), hits give low values 1.02 | S. cerevisiae deletion strains, locus YOR083W, strain WHI5, hits give low values 1 | S. cerevisiae deletion strains, locus YOR106W, strain vam3, hits give low values 1.01 | S. cerevisiae deletion strains, locus YOR136W, strain idh2, hits give low values 1.03 | S. cerevisiae deletion strains, locus YOR144C, strain elg1, hits give low values 1.01 | S. cerevisiae deletion strains, locus YOR184W, strain ser1, hits give low values 1.04 | S. cerevisiae deletion strains, locus YOR231W, strain MKK1, hits give low values 0.977 | S. cerevisiae deletion strains, locus YOR265W, strain rbl2, hits give low values 1.01 | S. cerevisiae deletion strains, locus YOR270C, strain vph1, hits give low values 1.03 | S. cerevisiae deletion strains, locus YOR290C, strain snf2, hits give low values 1.01 | S. cerevisiae deletion strains, locus YOR316C, strain cot1, hits give low values 1.02 | S. cerevisiae deletion strains, locus YPL051W, strain arl3, hits give low values 0.989 | S. cerevisiae deletion strains, locus YPL055C, strain LGE1, hits give low values 1.01 | S. cerevisiae deletion strains, locus YPL078C, strain atp4, hits give low values 1.01 | S. cerevisiae deletion strains, locus YPL106C, strain sse1, hits give low values 0.957 | S. cerevisiae deletion strains, locus YPL240C, strain hsp82, hits give low values 1.02 | S. cerevisiae deletion strains, locus YPL241C, strain CIN2, hits give low values 0.998 and 1 | S. cerevisiae deletion strains, locus YPL256C, strain CLN2, hits give low values 0.986 | S. cerevisiae deletion strains, locus YPR119W, strain clb2, hits give low values 0.999 | S. cerevisiae deletion strains, locus YPR141C, strain kar3, hits give low values 1.02 | S. cerevisiae deletion strains, locus YPR163C, strain tif3, hits give low values 1.03 | S. cerevisiae deletion strains, locus YPR167C, strain met16, hits give low values 1.02 | S. cerevisiae deletion strains, strain wtn01, hits give low values 1.02 | S. cerevisiae strains, strain wild type, hits give low values 0.984
